{
  "source": "PubChem BioAssay (NCATS)",
  "note": "Records with an inconclusive call do not appear. Unmarked numbers belong to inactive results. Activity calls are given as the source filed them. Calls follow the shape of the dose curve; as a rule, active = well fitted inhibition curve with a large enough effect; inconclusive = small, poorly fitted or top-dose-only effect; inactive = flat fitted curve, though single readings scatter. % is scaled to controls: 0 for no effect and ±100 for the full control effect; potency is read from the fitted curve at half-maximal effect.",
  "data": [
    {"experiment": "P-glycoprotein substrates identified in KB-8-5-11 adenocarcinoma cell line, qHTS therapeutic library screen (AID 1346987); also: nearly all actives have a fitted effect of over 65% in size", "settings": "KB-8-5-11 (P-gp overexpressing) viability, CellTiter-Glo, 72 h; series mostly up to 44.5 µM; activity change, negative = cytotoxicity: at the top concentration", "how_it_was_run": "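Steps: plate 500 KB-8-5-11 cells/well in DMEM + 10% FCS (colchicine removed); pin compounds in dose-response; incubate 72 h, 37 degree C, 5% CO2; add CellTiter-Glo, 5 min; read luminescence.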", "values": [
      {"molecule": "CC(C)c1cccc(C(C)C)c1NC(=O)Nc1ccc(Sc2ccc([N+](=O)[O-])cc2)cc1", "Potency": "5.8 µM (active)"},
      {"molecule": "O.O=C([O-])CC([S-])C(=O)[O-].[Au+].[Na+].[Na+]", "note": "(stereo not given)", "activity change, negative = cytotoxicity": "-3.46%"},
      {"molecule": "Nc1nc2c(cnn2CCCc2ccc(O)cc2)c2nc(-c3ccco3)nn12", "outcome": "inactive"},
      {"molecule": "COc1cc([C@@H]2c3cc4c(cc3C(O[C@@H]3O[C@@H]5COC(c6cccs6)O[C@H]5[C@H](O)[C@H]3O)C3COC(=O)[C@@H]32)OCO4)cc(OC)c1O", "note": "(stereo not given in full)", "activity change, negative = cytotoxicity": "-19%"},
      {"molecule": "CCNC(=O)Nc1ccc(-c2nc3c(c(N4CCOCC4C)n2)CCN(C2COC2)C3)cc1", "note": "(stereo not given)", "Potency": "1.84 µM (active)"},
      {"molecule": "CN(C)CCN(Cc1ccccc1)C(=O)c1cc(-c2ccc(F)cc2)n2nc(C(C)(C)C)cc2n1", "Potency": "20.6 µM (active)"},
      {"molecule": "C=C1C(=O)O[C@@H]2[C@H]3C(C)=CC(=O)C3=C(C)CC[C@@H]12", "Potency": "14.6 µM (active)"},
      {"molecule": "O=C(c1ccccn1)N(Cc1cccs1)C1(C(=O)NC2CCCCC2)CCCCC1", "activity change, negative = cytotoxicity": "-21.5%"},
      {"molecule": "COc1cc(O)cc(OC2OC(CO)C(O)C(O)C2O)c1", "note": "(stereo not given)", "outcome": "inactive"},
      {"molecule": "CC(CN(C)C)CN1c2ccccc2S(=O)(=O)c2ccccc21", "note": "(stereo not given)", "activity change, negative = cytotoxicity": "-21.3%"},
      {"molecule": "Cc1cccc(C)c1N(CCCc1cccnc1)C(=O)C(C)N", "note": "(stereo not given)", "activity change, negative = cytotoxicity": "-29.3%"},
      {"molecule": "CCC(CC)C(=O)OC12C(OC(=O)C(C)C)C(C)C3(O)C(C=C(CO)CC4(O)C(=O)C(C)=CC43)C1C2(C)C", "note": "(stereo not given)", "activity change, negative = cytotoxicity": "-15.3% [at 17.3 µM]"},
      {"molecule": "COc1ccccc1N1CCN(CC(C(=O)NC(C)(C)C)c2ccccc2)CC1", "note": "(stereo not given)", "activity change, negative = cytotoxicity": "-2.02%"},
      {"molecule": "CCOC(=O)[C@H](CCc1ccccc1)N[C@H]1CCCN2CCC[C@@H](C(=O)O)N2C1=O", "activity change, negative = cytotoxicity": "-7.1%"},
      {"molecule": "CCOC(=O)c1cnn(-c2ccccc2)c1NC(=O)c1cc2nc(-c3ccco3)cc(C(F)(F)Cl)n2n1", "activity change, negative = cytotoxicity": "-0.285%"},
      {"molecule": "CN1CCC(c2cn(C)c3ccc(OS(=O)(=O)c4c(F)cccc4F)cc23)CC1", "Potency": "18.4 µM (active)"},
      {"molecule": "CN=C(NC)NCc1ccccc1", "activity change, negative = cytotoxicity": "13%"},
      {"molecule": "Cn1nnnc1SCC1=C(C(=O)O)N2C(=O)[C@@H](NC(=O)[C@H](OC=O)c3ccccc3)[C@H]2SC1", "activity change, negative = cytotoxicity": "6.2%"},
      {"molecule": "c1cc(-c2cnn3cc(-c4ccc(N5CCNCC5)cc4)cnc23)c2cccnc2c1", "Potency": "5.17 µM (active)"},
      {"molecule": "CC1=C2C[C@@]3(C)C(CCC[C@@H]3C)C(O)C2OC1=O", "note": "(stereo not given in full)", "outcome": "inactive"},
      {"molecule": "COc1cc(C(=O)O)ccc1NC(=O)C1NC(CC(C)(C)C)C(C#N)(c2ccc(Cl)cc2F)C1c1cccc(Cl)c1F", "note": "(stereo not given)", "activity change, negative = cytotoxicity": "-72.2%"},
      {"molecule": "O=C[C@H](O)[C@@H](O)[C@H](O)[C@H](O)CO", "activity change, negative = cytotoxicity": "10.6%"},
      {"molecule": "CNCCCC1(c2ccccc2)OC(C)(C)c2ccccc21", "note": "(stereo not given)", "activity change, negative = cytotoxicity": "-11.3%"},
      {"molecule": "Cc1cc(C)c(-n2cc(C)c3c(Cl)nc(C)nc32)c(C)c1", "activity change, negative = cytotoxicity": "-16%"},
      {"molecule": "COc1ccc(CCO[C@@H]2O[C@H](CO[C@H]3OC[C@](O)(CO)[C@H]3O)[C@@H](OC(=O)/C=C/c3ccc(O)c(O)c3)[C@H](O[C@@H]3O[C@@H](C)[C@H](O)[C@@H](O)[C@H]3O)[C@H]2O)cc1OC", "activity change, negative = cytotoxicity": "2.86% [at 17.3 µM]"},
      {"molecule": "Nc1c(CC(=O)O)cccc1C(=O)c1ccccc1", "Potency": "inactive"},
      {"molecule": "CC(C)c1ccc(NC(=O)Cn2cnc3c2c(=O)n(C)c(=O)n3C)cc1", "activity change, negative = cytotoxicity": "-8.73%"},
      {"molecule": "CCC/C=C\\C=C/CCc1cc(O)c([C@@H]2O[C@H](CO)[C@@H](O)[C@H](O)[C@H]2O)c(O)c1C(=O)OC", "activity change, negative = cytotoxicity": "-5.96% [at 17.3 µM]"},
      {"molecule": "Cc1cc(N2CCOCC2)ccc1Nc1nc(NC2CCCCC2)c2[nH]cnc2n1", "Potency": "1.3 µM (active)"},
      {"molecule": "CCC(=O)OCC(=O)[C@@]1(OC(=O)CC)[C@@H](C)C[C@H]2[C@@H]3CCC4=CC(=O)C=C[C@]4(C)[C@@]3(Cl)[C@@H](O)C[C@@]21C", "activity change, negative = cytotoxicity": "-15.9%"},
      {"molecule": "CC(O)C(C)n1ncn(-c2ccc(N3CCN(c4ccc(OCC5COC(Cn6cncn6)(c6ccc(Cl)cc6Cl)O5)cc4)CC3)cc2)c1=O", "note": "(stereo not given)", "Potency": "14.6 µM (active)"},
      {"molecule": "CCNC(=O)N1CCCN(c2ccc(C(=O)NCCc3ccc(Cl)cc3Cl)cc2NC(=O)c2cccc(Cl)c2)CC1", "activity change, negative = cytotoxicity": "-21.8%"},
      {"molecule": "CCC1C(=O)N(C)c2cnc(Nc3ccc(C(=O)NC4CCN(C)CC4)cc3OC)nc2N1C1CCCC1", "note": "(stereo not given)", "Potency": "0.231 µM (active)"},
      {"molecule": "CC1=CC2/C=C(\\C)CCC(O)C(=O)C(O)CC(=O)C23C(=O)NC(CC(C)C)C3C1C", "note": "(stereo not given)", "activity change, negative = cytotoxicity": "-13.5% [at 17.3 µM]"},
      {"molecule": "O=C(Nc1cccc(C(F)(F)F)c1)Nc1ccc(Br)cc1-c1nn[nH]n1", "activity change, negative = cytotoxicity": "-10.6%"},
      {"molecule": "CC[C@@H]1C[C@]1(NC(=O)[C@@H]1C[C@@H]2CN1C(=O)[C@H](C(C)(C)C)NC(=O)OCC(C)(C)CCCCc1cccc3c1CN(C3)C(=O)O2)C(=O)NS(=O)(=O)C1CC1", "outcome": "inactive"},
      {"molecule": "O=P(O)(O)OC(CO)CO", "activity change, negative = cytotoxicity": "9.05%"},
      {"molecule": "C[C@@H](O[C@H]1OCCN(Cc2nn(P(=O)(O)O)c(=O)[nH]2)[C@H]1c1ccc(F)cc1)c1cc(C(F)(F)F)cc(C(F)(F)F)c1", "activity change, negative = cytotoxicity": "-6.43% [at 17.3 µM]"},
      {"molecule": "C/C(=C/C=C\\C=C\\Cc1cnco1)[C@@H](O)C(C)(C)C(N)=O", "activity change, negative = cytotoxicity": "-21.1%"},
      {"molecule": "Cc1cc2ncc(C(=O)NCC(C)(C)NCC(=O)N3CCC[C@H]3C#N)cn2n1", "activity change, negative = cytotoxicity": "8.79%"}
    ]}
  ]
}
